One may read the viability as a read-out of living cells in per cent, often relative to untreated cells.

The campaign covered roughly 2,200 compounds. About 1,300 (59%) were called active. The rule behind the calls is not given here. So high a share suggests a set chosen from earlier hits. A selection follows. Potency and affinity values are given separately.

The assay in a line: human monocytic cell viability reduction – S. typhimurium screen hits, cytotoxicity control for Salmonella PhoP regulon inhibitors, dose response (AID 2253). The following applies: THP-1 viability, CellTiter-Glo luminescence, 72 h; series mostly up to 50 µM; viability: at the top concentration. In general terms: ATP-based viability assays read luminescence as a measure of living cells.
On to `Nc1nnc(-c2cccc(Cl)c2Cl)c(N)n1`, for which the “viability” value is 90.1% (inactive).

On to `CCn1cc(C(=O)O)c(=O)c2cc3c(cc21)OCO3`, for which the “viability” value is 100% (inactive).

Regarding `CCCn1c(N)c(C(=O)COC(=O)c2c(C)noc2C)c(=O)n(C)c1=O`, the “viability” value was 81% (inactive).

For `Cc1ccccc1-n1c(=O)c2ccccc2n2cnnc12`, the “viability” value is 98.5% (inactive).

`O=C(O)Cn1cc(C(=O)c2ccco2)c2ccccc21`: the “viability” value is 102% (inactive).

With `Cc1cc(C(=O)COC(=O)CNC(=O)c2ccco2)c(C)n1Cc1ccco1`, the “viability” value was 90.9% (inactive).

For `COc1ccc(N2CCN(C(=O)C3CCCO3)CC2)cc1` (configuration not stated), the “viability” value is 91.3% (inactive).

In the case of `Cc1ccc(C)n1-c1cccc(N)c1`, the “viability” value is 95.7% (inactive).

As to `Cc1cc(C(=O)N/N=C/c2ccc[nH]2)no1`, the “viability” value was 98.2% (inactive).

For `CC(=O)N/N=C/c1ccc(OCCOc2ccc(Br)cc2)cc1`, the “viability” value was 103% (inactive).

With `N/C(=N\OC(=O)c1ccc(F)cc1)c1nonc1N`, the “viability” value was 82.5% (inactive).

As to `CCOC(=O)C1=C(C)N(CCO)C(=O)NC1c1cccc(O)c1` (configuration not stated), the “viability” value is 93.5% (inactive).

For `Cc1cc(C)n(-c2ccc(C(=O)OCC(=O)Nc3ccc([N+](=O)[O-])cc3)cc2)n1`, the “viability” value was 83.8% (inactive).

Consider `Cc1ccc(/C=N/NC(=O)Cn2cnc3ccccc32)o1`, for which the “viability” value is 81.5% (inactive).

As for `C=CCNC(=O)CC(=O)N/N=C/c1ccc(C(=O)OC)cc1`, the “viability” value is 93.1% (inactive).

In the case of `COc1ccc(OC)c(C(C(=O)NCc2ccco2)N(C(=O)Cn2nnc3ccccc32)C(C)C)c1` (configuration not stated), the “viability” value was 86.7% (inactive).

For the molecule `O=C(C1CCN(C2CC(=O)N(Cc3ccccc3)C2=O)CC1)N1CCCCCC1` (configuration not stated), the “viability” value is 110% (inactive).

For the molecule `Cc1ccc(S(=O)(=O)N2C(=O)CCC2C(=O)N2CCN(C)CC2)cc1` (configuration not stated), the “viability” value was 80.2% [at 25 µM] (inactive).

As to `CCn1cc(C(=O)NCCCN(C)C)c(=O)c2cc(F)c(N3CCN(C)CC3)cc21`, the “viability” value is 90.6% (inactive).

In the case of `Cc1cccc(-n2nc3c(c2NC(=O)c2ccco2)CSC3)c1C`, the “viability” value is 92.4% (inactive).

On to `O=C(Nc1cccc(-c2cn3cccnc3n2)c1)c1ccco1`, for which the “viability” value was 82.7% (inactive).

For the molecule `CC(=O)Nc1ccc(-n2nnnc2SCC(=O)Nc2cccc(NC(=O)c3ccco3)c2)cc1`, the “viability” value is 95% (inactive).

With `O=C(NC1CCCCC1)n1c(=O)oc2ccc(Cl)cc21`, the “viability” value was 83.7% (inactive).

`Cc1ccc(C(=O)C(OC(=O)COc2ccccc2C)c2ccccc2)cc1` (configuration not stated): the “viability” value was 93% (inactive).

Take `Cc1ccc(C(=O)N2CC3(C(C)C)CN(C(=O)c4ccc(C)cc4)CC(C(C)C)(C2)C3=O)cc1`: the “viability” value is 104% (inactive).

Turning to `COC(=O)c1cc(C#N)c(Oc2ccc(F)cc2)nc1C`, the “viability” value is 97.7% (inactive).

Consider `Nc1nc(Nc2ccc(Cl)cc2)n[nH]1`, for which the “viability” value is 95.1% (inactive).

On to `COC(=O)CSc1nc(SCc2ccccc2Cl)nc2c1CCCC2`, for which the “viability” value is 107% (inactive).

For `CCCCCNS(=O)(=O)c1cc(C)ccc1OC`, the “viability” value was 83.1% (inactive).

As to `CCCCn1nnnc1NCc1cc(OC)c(OC)cc1OC`, the “viability” value is 100% (inactive).

In the case of `COc1ccc(C(C)C)cc1S(=O)(=O)Nc1ccc(Cl)cn1`, the “viability” value was 84.3% [at 25 µM] (inactive).

With `C=CCNC(=O)C(=O)NN=C1CCN(C)CC1`, the “viability” value was 101% (inactive).

On to `COc1ccc(N2CCN(C(=O)Nc3ccc(S(=O)(=O)N(C)C)cc3)CC2)cc1`, for which the “viability” value is 107% (inactive).

On to `CCOCCCNC(=S)Nc1cc(C)cc(C)c1`, for which the “viability” value was 89% (inactive).

As to `COCCSc1ccccc1C(=O)NCC1CCCO1` (configuration not stated), the “viability” value is 95.3% (inactive).

Regarding `COc1cccc(-c2nc(-c3ccc(Br)o3)no2)c1`, the “viability” value is 89% (inactive).

Turning to `COCCNC(=S)N(Cc1cccnc1)Cc1ccc(OC)c(OC)c1`, the “viability” value was 81% (inactive).

Consider `CCOC(=O)C1=C(C)NC(=O)NC1c1ccsc1` (configuration not stated), for which the “viability” value is 87.3% (inactive).

As to `CC1=C(C(=O)Nc2cccnc2)C(c2ccccn2)n2nnnc2N1` (configuration not stated), the “viability” value was 92% (inactive).

As to `CN1C(=O)CC(P(=O)(c2ccccc2)c2ccccc2)N(C)C1=O` (configuration not stated), the “viability” value was 92.1% (inactive).

Take `Cc1cn([C@H]2C[C@H](N=[N+]=[N-])[C@@H](CO)O2)c(=O)[nH]c1=O`: the “viability” value is 89.7% (inactive).

As to `COc1nsnc1NS(=O)(=O)c1ccc(NC(=S)NC(=O)c2ccncc2)cc1`, the “viability” value was 100% (inactive).

On to `C#CC(C)(CC)NC(=O)c1cc(OC)c(OC)c(OC)c1` (configuration not stated), for which the “viability” value was 90.4% (inactive).

In the case of `CCn1nnc(-c2ccccc2NS(=O)(=O)c2ccc(S(=O)(=O)N3CCCCCC3)cc2)n1`, the “viability” value was 101% [at 12.5 µM] (inactive).

Turning to `Cc1nc(CC(=O)c2ccc(O)cc2O)cs1`, the “viability” value is 93.4% (inactive).

For the molecule `CC(=O)Nc1nc(-c2ccc(Cl)cc2)nc(C)c1C(C)=O`, the “viability” value is 93.3% (inactive).

In the case of `OCCNc1ccc(Cl)cc1`, the “viability” value is 91.2% (inactive).

As for `C#CCOc1c(Cl)cc(/C=N/O)cc1OC`, the “viability” value is 84.1% (inactive).

Consider `CC(C(=O)NC1C=CS(=O)(=O)C1)N1C(=O)/C(=C/c2ccc(Cl)cc2)SC1=S` (configuration not stated), for which the “viability” value was 99% (inactive).

As to `COc1cc(C)c(Cc2cnc(N)nc2N)cc1OC`, the “viability” value was 84.8% (inactive).

With `CCn1cc(C(=O)O)c(=O)c2cc(Br)ccc21`, the “viability” value is 96% (inactive).

As to `Cc1ccc(OCc2nnc(SCC(=O)Nc3ccc4c(c3)OCO4)n2C)cc1`, the “viability” value is 103% (inactive).

Consider `COc1ccc(NC(=O)CSc2nccn2-c2ccccc2)cc1`, for which the “viability” value is 83.9% (inactive).

For `Cc1cc(C)c(C#N)c(SCC(O)CS(=O)(=O)Cc2ccccc2)n1` (configuration not stated), the “viability” value is 82.1% (inactive).

Consider `CCn1c(Cc2c(C)[nH]c3ccccc23)n[nH]c1=S`, for which the “viability” value is 94.3% (inactive).

In the case of `O=C1CSc2ccccc2N1Cc1ccc(F)cc1`, the “viability” value was 91.5% (inactive).

Consider `COc1cc(C2SCC(=O)N2c2nnc(C34CC5CC(CC(C5)C3)C4)s2)cc(OC)c1OC` (configuration not stated), for which the “viability” value was 100% (inactive).

Consider `C/C(=C\c1ccco1)C1Nc2cccc3cccc(c23)N1`, for which the “viability” value was 116% (inactive).

As for `CN1CCN(C(c2cccc(C(F)(F)F)c2)c2nnnn2C(C)(C)C)CC1` (configuration not stated), the “viability” value was 90.2% (inactive).

Consider `O=C(O)c1cc(O)c2c(c1)[C@@H]([C@H]1c3cc(C(=O)O)cc(O)c3C(=O)c3c(O[C@@H]4O[C@H](CO)[C@@H](O)[C@H](O)[C@H]4O)cccc31)c1cccc(OC3O[C@H](CO)[C@@H](O)[C@H](O)[C@H]3O)c1C2=O` (some centres not stated), for which the “viability” value is 96.5% (inactive).

For the molecule `CN1CCN(c2c(F)cc3c(=O)c(C(=O)O)cn4c3c2OCN4C)CC1`, the “viability” value was 99.9% (inactive).

Take `COc1ccc(-n2c(=O)c3ccccc3n(CC(=O)Nc3cc(C)on3)c2=O)cc1OC`: the “viability” value was 103% (inactive).

With `CCn1cc(C(=O)O)c(=O)c2cc(F)c(N3CCN(C(=S)NC(=O)c4ccc(F)c(F)c4)CC3)cc21`, the “viability” value was 91.9% (inactive).

Regarding `COc1ccccc1CC1(C)NC(=O)N(CC(=O)N2CC(C)OC(C)C2)C1=O` (configuration not stated), the “viability” value was 103% (inactive).

On to `CCn1nc(C(=O)O)c(=O)c2cc3c(cc21)OCO3`, for which the “viability” value is 103% (inactive).

`Cc1snc(S(=O)(=O)/C(C#N)=N\Nc2ccccc2)c1C#N`: the “viability” value was 85.4% (inactive).

In the case of `COc1ccc(N2C(=O)[C@@H]3[C@H](C2=O)[C@H]2c4ccccc4C=CN2[C@@H]3C(=O)Nc2ccccc2)cc1`, the “viability” value is 91.8% (inactive).

On to `O=C(c1ccccc1)N1CCSC1=S`, for which the “viability” value is 91.7% (inactive).

Consider `CC(CN1CCOCC1)C(=O)c1ccccc1` (configuration not stated), for which the “viability” value is 85% (inactive).

As to `CC(C)NC(=O)/C(=N\O)c1ccccc1`, the “viability” value was 108% (inactive).

For `CCC(CC)C(=O)Nc1cccc(C(=O)N2CCCC2)c1`, the “viability” value is 90% (inactive).

Turning to `Cc1cc(C(C)c2ccccc2)c(O)c(CN2CCOCC2)c1C` (configuration not stated), the “viability” value is 91.4% (inactive).

These data come from PubChem BioAssay AID2253 (Southern Research Specialized Biocontainment Screening …, 2010).
